Screening data: PubChem BioAssay, several laboratories
PAX8 reporter: inhibitors of PAX8-driven TPO luciferase reporter, primary screen, RMG-I cells, single concentration; AID 652154, 2013; SteadyGlo, 24 h; 1.2% of 360,000 active; inhibition, % at 12.6 µM;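 active = mean replicate inhibition at least 60% with every replicate also reaching 60%; inconclusive = only one of the two criteria is met; inactive = mean below 60% and not all replicates reaching 60%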;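 also: luciferase light reporting Pax8 driven TPO promoter activity; plate controls were median of neutral control wells for no effect and mitoxantrone controls for full effect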
TROY signal inh: inhibitors of TROY-driven NF-kB signaling, primary screen, Q293 LMP1-TROYcd cells, NF-kB luciferase, uHTS | inhibition, % at 10 µM | Q293 LMP1-TROYcd NF-kB luciferase reporter, 4 h | 0.98% of 360,000 active | AID 1347056, 2019;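 active = compounds whose plate-normalised and pattern-corrected inhibition of the luciferase reporter signal at the single screening dose is 50% or more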
TWEAK-Fn14 inh: inhibitors of TWEAK-Fn14 signaling, primary screen, luciferase reporter cells, uHTS; TWEAK-stimulated Fn14 reporter cells, luciferase luminescence, 8 h; AID 1159606, 2016; 2% of 360,000 active; inhibition, % at 10 µM; in the data active = inhibition above about 50%
LGR2 antag: inhibitors of bursicon-induced LGR2 CRE-luciferase signal, primary screen, cell-based, HEK293, CRE-luciferase reporter, bursicon stimulation | Drosophila bursicon receptor LGR2 (rickets) | bursicon-stimulated, 4 h | inhibition, % at 9.99 µM | 0.35% of 380,000 active;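 active = drop in luminescence signal, shown as inhibition above about 50% in the replicate tests, limit read from the data, passing the limit was not always enough; inconclusive = probably only some replicates passing the limit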;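 also: agonist challenge used bursicon conditioned medium at about half maximal strength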
EWS-Fli inh: EWS/Fli-driven NR0B1 reporter inhibitors, primary screen, A673 cells, NR0B1 luciferase, luminescence, MLPCN library. 0.67% of 350,000 active. AID 651661, 2012. viability-normalised. inhibition, % at 12.6 µM;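 active = mean inhibition of at least 50% after viability correction, with every replicate also passing that limit; inconclusive = mean reaches 50% but only one of two replicates passes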;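 also: firefly luciferase signal divided by Alamar Blue viability fluorescence both relative to DMSO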
LMP1 NFkB inh: EBV LMP1-driven NF-kappaB luciferase reporter inhibitors, primary screen, cell-based, luminescence, single point | 0.69% of 350,000 active | inhibition, % at 12.5 µM | LMP1-induced NF-kappaB luciferase reporter cells | AID 504558, 2011; in the data active = inhibition above about 41%; inconclusive = no clear call, values can overlap the other calls;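 also: 0% = neutral control wells and 100% = reference inhibitor control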
* marks the source's active call; other numbers are inactive results; ? = inconclusive; · = no result shown; ! = not confirmed by another sample. A selection: hits, their analogues and other compounds. The true share with any hit is near 3.1%.

SMILES	PAX8 reporter	TROY signal inh	TWEAK-Fn14 inh	LGR2 antag	EWS-Fli inh	LMP1 NFkB inh
COC(=O)c1c(NC(C)=O)sc2c1CCCCC2	-4	6	8	-18	·	-3
COCCn1c(C)cc(C(=O)COc2ccc(C)nc2[N+](=O)[O-])c1C	-21	9	11	-1	19	45*
Cc1ccc(S(=O)(=O)Nc2ccc3c(c2)C(=O)N([C@@H](C)CO)C[C@H](C)[C@@H](CN(C)S(=O)(=O)c2ccc(Cl)cc2)O3)cc1	-2	·	·	-20	-3	·
Cc1cc(=O)[nH]c(N=N/C(=N/Nc2ccccc2C)c2ccccc2)n1	·	-37	-35	·	·	50*
O=C(Nc1ccccc1-c1ccccc1)c1ccccc1	-17	-18	62*	-5	-4	-1
COC(=O)c1cn(CC(=O)N2CCN(c3ccccc3)CC2)nn1	-10	·	·	·	4	·
C[C@@H]1CN([C@H](C)CO)S(=O)(=O)c2ccc(C#CC3CCCC3)cc2O[C@H]1CN(C)C(=O)Cc1ccccc1	67*!	32	37	-6	29	2
CCOC(=O)c1ccc(NC(=O)CSc2nc(N3CCOCC3)nc(N3CCOCC3)n2)cc1	-1	9	-35	8	1	66*
Cc1cc(C)c2nc(NC(=O)c3ccco3)sc2c1	-56	15	59*	2	42	-42
O=C(O)c1cc2nc3c(c(C(F)(F)F)n2n1)CCCC3	-34	12	13	-4	-2	7
CCNC(=S)NNC(=O)c1ccccn1	-18	8	-15	-8	·	1
Cc1c(CCC(=O)N2CCC(C(=O)O)(c3ccccc3)CC2)c(=O)oc2cc3oc4c(c3cc12)CCCC4	·	5	87*	·	43	8
O=C(Nc1cccc(NC(=O)c2ccco2)c1)c1ccc2c(c1)OCCO2	2	-39	-13	-18	-9	-4
CCOC(=O)C1=C(C)NC(C)=C(C(=O)OCC)C1c1cccc([N+](=O)[O-])c1	13	16	4	-11	2	-11
CCCN1CCC(=O)N([C@H](CSc2ccc(C)cc2)CC(C)C)CC1	-145	61*	41	-63	-125	-12
O=C(CSc1cccc[n+]1[O-])Nc1cc(S(=O)(=O)N2CCOCC2)ccc1Cl	·	3	-7	-7	·	-9
C[C@@H]1CN([C@H](C)CO)C(=O)c2cc(NC(=O)Cc3ccccc3)ccc2O[C@@H]1CN(C)C(=O)Nc1ccccc1	-20	·	·	5	-7	·
CC(C)NC(=O)N[C@@H]1C=C[C@H](CC(=O)N2CCCCC2)O[C@H]1CO	-7	·	·	-3	2	·
CCCC(=O)n1nc(-c2ccc(Cl)cc2)nc1SC	·	-35	-27	·	·	-3
COc1cc(-c2noc(C)c2-c2ccc(N(C)C)nc2)cc(OC)c1OC	74*	7	8	-2	61*	12
COc1ccc2c3c(n(C)c2c1)[C@@H](CO)NCC31CCN(C(C)=O)CC1	·	·	·	-2	3	·
CCC(=O)N1CC(=O)N2[C@H](CO)[C@H](c3ccc(-c4cccnc4)cc3)[C@H]2C1	1	·	·	-1	-4	·
CCNC(=O)[C@H]1[C@H](CO)[C@H]2Cn3c(ccc(-c4ccccc4)c3=O)[C@@H]1N2C(=O)CC1CC1	·	·	·	5	6	·
CCOC(=O)c1c(C)[nH]c(C(=O)NNC(=O)c2ccc(Br)cc2)c1C	-45	55*	56*	-30	-23	-10
CC(C)C(=O)Nc1cccc(COc2ccc(CN(Cc3ccccc3)C(=O)OC(C)(C)C)cc2)c1	72*	22	70*	19	25	-6
SMILES	PAX8 reporter	TROY signal inh	TWEAK-Fn14 inh	LGR2 antag	EWS-Fli inh	LMP1 NFkB inh
CCCCNC(=O)COC(=O)c1c2c(nc3ccccc13)CCC2	6	10	24	19	6	-4
COc1ccc(Nc2nc(NC(C)C)nc3ccsc23)cc1OC	5	-1	29	-18	4	·
O=C(CSc1nnnn1-c1ccccc1)Nc1nsc(-c2ccc(Cl)cc2)n1	·	-1	-3	·	·	76*
CCN(CC)c1ccc2c(Cl)c(Br)c(=O)oc2c1	·	43	85*	·	·	-4
O=C(CN1C2CCCC1CC(NC(=O)c1ccccc1)C2)Nc1ccccc1C(F)(F)F (stereo unspecified)	20	51*	39	3	19	3
C[C@@H]1CN([C@H](C)CO)C(=O)c2cc(NC(=O)C3CCCCC3)ccc2O[C@@H]1CN(C)Cc1ccc(Cl)c(Cl)c1	·	·	·	-3	-2	·
CCSc1nc(-c2ccc(OC)cc2)cc(-c2ccccc2)c1C#N	·	-54	-12	·	10	4
CCOC(=O)c1cc(OC(=O)c2ccccc2OC)n(-c2ccccc2)n1	·	4	4	13	·	5
Cc1ccc(N2CC(C(=O)Nc3ccc4c(c3)OCCO4)CC2=O)cc1C (stereo unspecified)	4	46	54*	12	-4	-2
COc1ccccc1-c1cc2nc(NCCc3ccc(S(N)(=O)=O)cc3)ccn2n1	12	-10	-4	-13	-3	·
C[C@@H]1CN([C@@H](C)CO)C(=O)c2cccc(NC(=O)Nc3ccccc3)c2O[C@@H]1CN(C)Cc1ccncc1	1	·	·	-12	10	·
Cc1[nH]n(-c2ccc(Cl)cc2)c(=O)c1C=NC12CN3CN(CN(C3)C1)C2	81*	-7	-12	7	7	2
CC(C)c1cc(C(=O)OCC(=O)N2CCN(C(=O)c3ccco3)CC2)c(O)c(C(C)C)c1	113*	-3	-3	0	6	-3
CC(C)NC(=O)Nc1ccc2c(c1)C(=O)N([C@@H](C)CO)C[C@H](C)[C@H](CN(C)Cc1ccc(Cl)c(Cl)c1)O2	-9	·	·	25	2	·
Cc1noc(C)c1NC(=O)N(C)C[C@@H]1Oc2ccc(NC(=O)Nc3ccc(F)cc3)cc2CC(=O)N([C@H](C)CO)C[C@H]1C	·	·	·	-6	-3	·
C[C@@H]1CN([C@H](C)CO)C(=O)c2cc(NS(=O)(=O)c3ccc(Cl)cc3)ccc2O[C@H]1CN(C)C(=O)Nc1ccccc1	-7	·	·	-30	-8	·
CC1CN(S(=O)(=O)c2ccc(NC(=O)c3cc(-c4ccccc4O)n[nH]3)cc2)CC(C)O1 (stereo unspecified)	19	62*	37	·	·	20
C=C(C)c1cccc(C(C)(C)NC(=O)N2CCN(c3ccccc3)CC2)c1	-4	-2	3	5	6	-9
Cc1cccc(Nc2nc(N)nc(CCl)n2)c1C	125*	-16	-1	·	?	·
